zVAD death inh: L929 zVAD cell death inhibition. hit rate 0.38% among 220,000. viability rescue, % at 10 µM. L929 zVAD necroptosis rescue, ATP luminescence, 24 h; with zVAD 60 µM;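 active = activation, scaled between plate controls, above about 75%, limit read from the data; inactive = activation under that limit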;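 also: 0% = zVAD with DMSO and 100% = DMSO alone without zVAD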
Bim-Mcl-1: human Bim-Mcl-1 interaction inhibition; Bead-based flow cytometry, Bim peptide-Mcl-1 binding; AID 1009; Q07820; hit rate 0.1% among 190,000; inhibition, % at 10 µM; in the data active = inhibition above about 40%;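 also: 0% = no compound tracer wells and 100% = peptide blocker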
Target sequence (Q07820 whole entry, looked up): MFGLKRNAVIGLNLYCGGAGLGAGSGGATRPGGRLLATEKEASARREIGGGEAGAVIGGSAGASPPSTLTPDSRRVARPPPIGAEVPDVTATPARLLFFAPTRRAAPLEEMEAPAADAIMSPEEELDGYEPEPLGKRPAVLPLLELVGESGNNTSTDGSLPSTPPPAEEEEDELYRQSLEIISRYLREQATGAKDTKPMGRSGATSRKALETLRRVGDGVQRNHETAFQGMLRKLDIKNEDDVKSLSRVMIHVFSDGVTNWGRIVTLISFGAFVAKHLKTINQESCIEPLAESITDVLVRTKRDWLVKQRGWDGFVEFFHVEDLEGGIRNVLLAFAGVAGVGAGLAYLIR
TNF death inh: blocks TNF-alpha induced death of Jurkat FADD-/- cells | hit rate 0.068% among 220,000 | Jurkat FADD-/- TNF necroptosis rescue, ATP luminescence, 24 h; 0 = TNF only, 100 = no-TNF cells | activation (protection from cell death), % at 10 µM;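 active = activation, meaning protection from cell death, of at least 50% relative to plate controls; inactive = activation below 50%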;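 also: necroptosis triggered by 40 ng/mL TNF-alpha added together with compound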
Mcl1 Bid PPI: Mcl-1/Bid interaction inhibition; inhibition, % at 21.7 µM; AID 1021; TR-FRET Mcl-1/Bid-Dy647 peptide binding, 1536-well; hit rate 0.97% among 220,000;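 active = compounds that cut the binding signal by more than half at the single screening dose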;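 also: His-tagged Mcl-1 with europium anti-His antibody binding Bid BH3 peptide; 0% = Mcl-1 plus peptide wells and 100% = peptide-only wells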
m-calpain inh: blocks pig calpain II enzyme activity; purified calpain II, fluorogenic peptide substrate, 30 min; AID 1236; inhibition, % at 16 µM; hit rate 0.37% among 220,000;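 active = inhibition above about 50%, limit read from the data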
Mcl1-Noxa inh: Mcl-1/Noxa interaction inhibition; hit rate 1.5% among 220,000; AID 1022; inhibition, % at 21.7 µM; TR-FRET Mcl-1/Noxa peptide binding, 2 h; Q07820;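 active = compounds that cut the protein-peptide binding signal by more than 50% relative to plate controls in a single-dose test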;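 also: His-tagged Mcl-1 with rhodamine Noxa BH3 peptide and terbium anti-His antibody; 0% = Mcl-1 plus Noxa peptide wells and 100% = peptide-only wells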
Numbers without * were called inactive; i = inactive; · = not tested or not shown. Rows were chosen to be rich in hits. Some 2.8% of all compounds tested hit in one or more screens of this group.

SMILES | zVAD death inh | Bim-Mcl-1 | TNF death inh | Mcl1 Bid PPI | m-calpain inh | Mcl1-Noxa inh
N#C/C(=C\c1cn(-c2ccccc2)nc1-c1cc2ccccc2o1)c1nc2ccccc2[nH]1 | 1 | 0 | 0 | 18 | -47 | 59*
CCn1c(C)nc2cc(C(=O)N/N=C/c3cccc(OC)c3O)ccc21 | 29 | 2 | -9 | -38 | -81 | 65*
CSc1ccc(Cl)c(C(=O)OCC(=O)N(C)CCC#N)c1 | 2 | 1 | 0 | -18 | -48 | 17
COc1cccc(C2C3=C(N=c4s/c(=C\c5cccc(O)c5)c(=O)n42)c2ccccc2CC3)c1OC (centres undefined) | 0 | -2 | 1 | -20 | -31 | 15
Cc1ccc2oc(C(Cl)(Cl)Cl)cc(=O)c2c1 | 0 | -4 | -24 | 17 | -5 | 35
CS(=O)(=O)C1=NSC2=NC(=O)/C(=C\c3cccn3-c3ccccc3Cl)C(=N)N21 | 2 | 1 | -1 | -8 | 11 | 89*
O=C1CC(c2ccco2)CC(O)=C1C=NCCN1CCN(C(=S)Nc2ccccc2)CC1 (centres undefined) | 2 | · | 1 | -50 | -9 | 51*
O=C(Nc1ccc(Cl)cc1Cl)c1ccc(-c2ccccc2)cc1 | 1 | -3 | 2 | 4 | 2 | 70*
O=C(c1cnccn1)N(Cc1cccs1)C1(C(=O)NC2CCCCC2)CCCCC1 | · | 54* | 0 | 1 | 8 | 6
CC(/C=C/c1ccccc1)=N/NC(=O)CNC(=O)c1ccccc1F | 41 | 0 | 1 | 3 | 15 | 0
COc1cc(/C=C2\SC(=O)N(CC(=O)Nc3cccc(C)c3)C2=O)cc([N+](=O)[O-])c1O | 5 | -1 | 0 | -18 | -32 | 59*
CCOC(=O)COc1ccc(Br)cc1C1NC(=O)NC(C)=C1C(=O)NCc1ccccc1 (centres undefined) | 0 | -3 | 0 | -26 | -20 | -7
COc1ccc(CNC(=O)c2coc(=O)c3ccccc23)c(OC)c1 | 3 | -4 | 0 | -21 | 2 | 8
Cc1ccc(C(=O)Cn2nc(C(=O)O)c3ccccc3c2=O)cc1C | 1 | · | 1 | -10 | 14 | -13
Cn1c(=S)c2[nH]c(SCCN3CCCC3)nc2n(C)c1=O | -1 | · | 0 | -165 | 8 | 2
CN(C)S(=O)(=O)Oc1cccc(C(=O)Nc2ccc([N+](=O)[O-])cc2)c1 | 9 | -8 | 1 | 6 | 1 | 16
COc1ccc(N2C(=O)CCC(C(=O)N3CCN(c4ccccn4)CC3)C2c2ccc(F)cc2)cc1 (centres undefined) | 1 | -2 | 0 | 47 | -36 | 21
COc1cccc(C2C3=C(N=c4s/c(=C\c5ccc(OCC(=O)O)cc5)c(=O)n42)c2ccccc2CC3)c1 (centres undefined) | 0 | · | -1 | 22 | -9 | 71*
Cc1cc(Cl)ccc1OCCCC(=O)NCCN1C(=O)S/C(=C\c2cccnc2)C1=O | 1 | -4 | 1 | -55 | -14 | 25
Cc1cccc(NC(=O)Cn2c(O)c(N=NC(=O)c3ccccc3O)c3ccccc32)c1 | 0 | -1 | -1 | 66* | -67 | 66*
CCN(N=O)[C@@H](Cc1ccccc1)CN(N=O)[C@@H](Cc1ccccc1)CN(C)N=O | -1 | 1 | 0 | 42 | 1 | 36
CC(C)(C)c1cc(CN2CCN(CCO)CC2)cc(C(C)(C)C)c1O | 0 | -4 | -2 | 62* | -8 | 28
CC(Sc1ccc2c(c1)OCCO2)C(=O)Nc1ccc(N2CCOCC2)cc1 (centres undefined) | 1 | -2 | 0 | -31 | 8 | 12
Cc1ccc(-c2ccc(/C=C3\C(=O)ON=C3c3ccccc3)o2)c([N+](=O)[O-])c1 | -1 | -5 | -15 | 23 | 10 | ·
CCOC(=O)CN1N=C(/C=C/c2ccc(C(C)C)cc2)CCC1=O | 59 | -2 | 0 | -16 | 55* | -21
O=C(CSc1nc2ccc([N+](=O)[O-])cc2[nH]1)c1ccc2ccccc2c1 | 1 | 0 | -5 | 29 | -10 | 62*
CCN1/C(=C\C=C2\C(=O)N(c3ccccc3)C(=S)N2C)Sc2ccccc21 | 1 | -5 | -5 | 78* | 46 | 60*
N=c1c(C(=O)NCc2ccc(F)cc2)cc2c(=O)n3ccccc3nc2n1Cc1cccnc1 | 0 | 0 | 0 | 20 | i | 75*
CCCCCC(=O)NC(=S)Nc1ccc2oc(=O)ccc2c1 | 2 | -5 | 1 | -15 | 20 | 56*

Screens deposited in PubChem by several laboratories.
